# Laboratory results reported in PubChem BioAssay (NCI).
# The panel holds about 83,000 compounds, 20% with a hit somewhere; the sample as a whole holds those more often.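 Cells were grown in 96-well plates and exposed to the test compound at a single concentration for 48 hours; results are reported as percent growth, with values below 10 considered active.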 A number with no mark means an inactive call. Calls of active or inactive are those of the source.
# Experiments:
# Assay in all cases: NCI-60 one-dose screen, 48 h (100 = growth as untreated, 0 = no growth, -100 = all killed)
# Details in all cases: 10 µM unless noted
# [1] = system: NCI-H23 lung
# [2] = system: NCI-H226 lung
# [3] = system: NCI-H322M lung
# [4] = system: HOP-62 NSCLC
# [5] = system: NCI-H460 lung
# [6] = system: HOP-92 NSCLC
# [7] = system: NCI-H522 lung
# [8] = system: A549/ATCC NSCLC
# [9] = system: 786-0 renal
# [10] = system: DU-145 prostate
# [11] = system: K-562 leukemia
# [12] = system: MALME-3M melanoma
# [13] = system: MDA-MB-231 breast
# [14] = system: RXF 393 renal
# [15] = system: SF-268 CNS
# [16] = system: SF-295 CNS
# [17] = system: SF-539 CNS
# [18] = system: UACC-257 melanoma
# [19] = system: M14 melanoma
SMILES,growth [1],growth [2],growth [3],growth [4],growth [5],growth [6],growth [7],growth [8],growth [9],growth [10],growth [11],growth [12],growth [13],growth [14],growth [15],growth [16],growth [17],growth [18],growth [19]
CN1CCN(CCCOc2ccc3nc(Nc4cc(Cl)cc(Cl)c4)ccc3c2)CC1,-40.7% (active),-9.2% (active),-55.5% (active),-87.5% (active),-76.2% (active),-27% (active),-81.4% (active),-81% (active),-75.6% (active),-84.1% (active),-61.8% (active),-54.4% (active),-73.2% (active),-60.6% (active),-78.9% (active),-75.9% (active),-86.5% (active),-81.5% (active),-62.2% (active)
O=C1Nc2ccccc2/C1=N/N=C/c1c[nH]c2ccccc12,82%,62.7%,72.9%,67.3%,63%,75.2%,69.2%,78.4%,91.9%,58.3%,80.2%,71.8%,60%,57.5%,65.1%,95.6%,78%,92.4%,59.5%
NS(=O)(=O)Oc1ccc(NC(=O)C23CC4CC(CC(C4)C2)C3)cc1Cl,101%,91.3%,104%,92.1%,103%,87.6%,75.8%,93.7%,98.2%,99.8%,94.6%,97.6%,90.5%,111%,88.1%,101%,87.3%,90.2%,97.3%
CN(C)c1ccc(/C=N/NC(=O)COc2cc(=O)n(C)c3ccccc23)cc1,93.5%,105%,105%,95.7%,110%,93.5%,96.7%,110%,105%,110%,103%,98.4%,97.1%,93.4%,105%,102%,100%,112%,101%
COc1ccccc1C(=O)NC(=S)Nc1ccc(-c2nc3ccccc3[nH]2)cc1,58.4%,46.3%,80.7%,46.2%,4.59% (active),101%,91.4%,58.7%,41.5%,42.9%,48%,27.5%,-10.1% (active),49.1%,49.2%,61.3%,48.1%,94.3%,54.3%
COc1ccc(Oc2nc(Nc3ccc(N4CCCCC4)nc3)ncc2NC(=O)c2cc(OC)cc(OC)c2)cc1,68.8%,60.2%,48.9%,42.5%,19%,76.4%,26.6%,41.6%,39.6%,40.7%,18.6%,64.4%,61.5%,41%,46.3%,23.7%,21.3%,59.4%,32.3%
O=C1Nc2ccccc2/C1=N/N=C/c1ccsc1,95.2%,106%,100%,110%,105%,109%,93.8%,107%,108%,111%,89.9%,103%,92.5%,111%,101%,108%,103%,104%,105%
N=C(N)c1ccc(-c2ccc(-c3ccc(Cl)c(Cl)c3)o2)nc1,65.5%,109%,42.4%,5.09% (active),-78.1% (active),84.6%,78.2%,-35.2% (active),-74.9% (active),-18.5% (active),-1.03% (active),105%,-47% (active),86%,98.5%,-70.1% (active),38.8%,107%,-51.8% (active)
CN=C1C=CC(=C(c2ccc(N(C)C)cc2)c2ccc(N(C)C)cc2)C=C1,-8.66% (active),6.94% (active),-25.8% (active),-23.4% (active),-49.4% (active),-39.1% (active),-36.8% (active),-23.6% (active),-63.1% (active),-6.79% (active),2.18% (active),-56.6% (active),-46.9% (active),-50.8% (active),-56.5% (active),-30.4% (active),-38.3% (active),-43% (active),-65.4% (active)
CCCCN1CCN(c2ccc3nc(-c4ccc5nc(-c6ccc(OCC)c(OCC)c6)[nH]c5c4)[nH]c3c2)CC1,-55.9% (active),16.2%,14.1%,-69.7% (active),-84.3% (active),81.3%,-32.2% (active),37.7%,-87.4% (active),-86.2% (active),-37.1% (active),9.35% (active),-81.2% (active),-96.3% (active),51.6%,-67.8% (active),-93.7% (active),29%,-28% (active)
Oc1ccccc1-c1nc2ccccn2c1NCCN1CCOCC1,100%,101%,91.7%,76.8%,99.2%,85.2%,84%,91.9%,92.4%,102%,83%,96.2%,92.7%,109%,96.1%,98%,97.2%,96.2%,96.5%
CC(=O)OCCc1ccccc1,86.9%,108%,103%,78.1%,110%,85.7%,84.7%,107%,91.8%,134%,79.2%,87.8%,110%,107%,128%,101%,103%,100%,78.6%
CC(c1ccc(-n2cccn2)cc1)c1cnc(N2CCc3ccc(C(N)=O)cc3C2)s1 (centres undefined),59%,43.6%,86.8%,82.2%,74.5%,71%,41%,65.8%,65.8%,88.2%,30.4%,72.4%,72.5%,82.2%,86%,52.3%,70.7%,48.7%,45.6%
CS(=O)(=O)c1ccc(-c2nc3cc(Cl)ccc3n2CC(=O)NO)cc1,94.7%,88.7%,98.6%,97.1%,101%,98%,86.3%,94.1%,99.5%,101%,95.7%,108%,93.8%,94.9%,89.2%,98%,101%,102%,93.6%
O=C1Nc2ccccc2/C1=N/N=C/c1ccc(OC2OC(CO)C(O)C(O)C2O)cc1 (centres undefined),102%,104%,105%,103%,111%,111%,95%,102%,109%,114%,98.3%,101%,105%,114%,102%,110%,97.5%,106%,108%
COc1cc2c(cc1OC)-c1ccc3cc4c(cc3c1N(CCN(C)C)C2)OCO4,-8.26% (active),-84.7% (active),-3.14% (active),-21.6% (active),-34.2% (active),-5.08% (active),-44.9% (active),-57.3% (active),-87.7% (active),6.23% (active),2.7% (active),24.3%,-2.8% (active),-32.7% (active),23.6%,-6.18% (active),-7.83% (active),10.4%,-7.62% (active)
